Laboratory results published in PubChem BioAssay (Tox21).
Activity calls are given as the source filed them. Calls come from the whole dose curve; as a rule, active = well fitted inhibition curve with a large enough effect in the repeat runs (not every such curve was filed as active); inconclusive = weak or mixed curves; inactive = flat fitted curve, though single readings scatter.

Target: Thyrotropin-releasing hormone receptor (Homo sapiens) (UniProt P34981)
Assay: qHTS assay to identify small molecule antagonists of the thyrotropin-releasing hormone receptor (TRHR) signaling pathway (AID 1346877)
Conditions: TRHR-HEK293, TRH-induced calcium fluorescence, antagonist mode; series mostly up to 51.3 µM
Excerpt: National Center for Advancing Translational Sciences [NCATS]
NIH Chemical Genomics Center [NCGC]
U.S. Environmental Protection Agency [EPA]
National Institutes of Environmental Health Sciences [NIEHS]
National Toxicology Program [NTP]
U.S. Food and Drug Administration [FDA]
Thyrotropin-releasing hormone (TRH) receptor (TRHR) is a G-protein-coupled receptor which binds the tripeptide thyrotropin releasing hormone. TRHR is found in the brain and, when bound by TRH, acts (through phospholipase C) to increase intracellular inositol trisphosphate. It plays a crucial role in the anterior pituitary where it controls the synthesis and secretion of thyroid stimulating hormone and prolactin. The TRHR-Hek293 assay is a cell-based assay, and it has the potential to screen G protein-coupled receptors. A compound/drug can either activate (agonist) or suppress (antagonist) GPCRs that can be monitored by levels of intracellular calcium. In this assay, the Tox21 10K compound library was screened to identify potential TRHR antagonists.
Tox21 Assay Protocol Summary:
The TRHR-Hek293 cells were dispensed at 1500cells/4uL/well in 1536-well black-clear bottom plates using a Multidrop dispenser. After the assay plates were incubated at a 37 C/5% CO2 incubator for 18 hours, 4 uL of Dye-Loading Solution was added to each well. The plates were incubated at 37 C for 2 hours. For agonist mode, 23 nL of compounds dissolved in DMSO, positive controls or DMSO only was transferred to the assay plate by a pin tool. The fluorescence intensity in the plates was measured using FDSS 7000EX kinetic plate reader for 3 min at 1 sec intervals. For antagonist mode, 23 nL of compounds dissolved in DMSO, positive controls or DMSO only was transferred to the assay plate by a pin tool. After 5 min incubation at room temperature, 1 uL of TRH was added on the top of the cell/compound mixtures to achieve a final agonist concentration of 1 nM. The fluorescence intensity in the plates was measured using FDSS 7000EX kinetic plate reader for 3 min at 1 sec intervals. Each test compound was measured at 15 concentrations and in triplicates.

Sequence of Thyrotropin-releasing hormone receptor (Homo sapiens) (P34981 whole entry, looked up): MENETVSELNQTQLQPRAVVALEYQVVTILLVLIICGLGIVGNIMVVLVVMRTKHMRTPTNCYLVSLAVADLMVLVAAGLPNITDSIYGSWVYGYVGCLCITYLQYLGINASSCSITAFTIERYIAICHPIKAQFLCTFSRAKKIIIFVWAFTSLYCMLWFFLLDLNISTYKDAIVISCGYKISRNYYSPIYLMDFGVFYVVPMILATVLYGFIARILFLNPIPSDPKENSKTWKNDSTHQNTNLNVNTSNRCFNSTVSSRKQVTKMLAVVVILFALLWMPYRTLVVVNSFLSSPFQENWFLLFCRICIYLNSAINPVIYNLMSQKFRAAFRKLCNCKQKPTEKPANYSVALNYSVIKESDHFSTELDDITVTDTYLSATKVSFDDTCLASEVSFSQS

| Compound | outcome |
| --- | --- |
| O=C(Nc1ccccc1)Nc1ccccc1 | inactive |
| O=C(O)c1snc(Cl)c1Cl | inactive |
| CC(=O)Nc1ccccc1C | inactive |
| COc1ccc(CCC(=O)c2c(O)cc(O[C@@H]3O[C@H](CO)[C@@H](O)[C@H](O)[C@H]3O[C@@H]3O[C@@H](C)[C@H](O)[C@@H](O)[C@H]3O)cc2O)cc1O | inactive |
| O=C(CCCCCCCCC#CI)Oc1ccccc1 | inactive |
| CC(C)CCCCCOC(=O)CCCCC(=O)OCCCCCC(C)C | inactive |
| CO[C@H]1O[C@H](CO)[C@@H](O)[C@H](O)[C@H]1O | inactive |
| O=C(CCC1CCN(Cc2ccccc2)CC1)c1ccc2c(c1)NCCCC2 | inactive |
| C(=C\c1ccccc1)/CN1CCN(C(c2ccccc2)c2ccccc2)CC1 | inactive |
| Nc1ccc(Cl)cc1[N+](=O)[O-] | inactive |
| C[N+](C)(C)CCOC(N)=O | inactive |
| CC(COc1ccc(C(C)(C)C)cc1)OS(=O)OCCCl (stereo not given) | inactive |
| Nc1nccs1 | inactive |
| CC[C@H](NC(=O)c1cc(F)ccc1NS(=O)(=O)c1cccc2cccnc12)c1ccccc1 | inactive |
| CC(=O)[C@H]1CC[C@H]2[C@@H]3C=CC4=CC(=O)CC[C@@]4(C)[C@@H]3CC[C@]12C | inactive |
| CCC(C(=O)OCCOCCN(CC)CC)c1ccccc1 (stereo not given) | inactive |
| CCC(Cc1ccccc1)(C(=O)c1ccc(N2CCOCC2)cc1)N(C)C (stereo not given) | inactive |
| CC(=O)OCC(=O)[C@H]1CC[C@H]2[C@@H]3CCC4=CC(=O)CC[C@]4(C)[C@H]3CC[C@]12C | inactive |
| CC(N)CN (stereo not given) | inactive |
| CCCCN(CCCC)C(=S)SSC(=S)N(CCCC)CCCC | inactive |

| Compound | outcome |
| --- | --- |
| CC1C2CC(CC2C2CCCC(O)C2)C1(C)C (stereo not given) | inactive |
| O=C(C(=O)c1ccccc1)c1ccccc1 | inactive |
| O=C(O)c1ccccc1NCCc1ccccc1 | inactive |
| CC(CCc1ccc2c(c1)OCO2)NN (stereo not given) | inactive |
| O=C(N/N=C/c1ccc([N+](=O)[O-])o1)c1ccc(O)cc1 | inactive |
| CCCCCCOC(=O)C(C)C | inactive |
| Nc1nc(Cl)nc2c1ncn2[C@@H]1O[C@H](CO)[C@@H](O)[C@@H]1F | inactive |
| Cn1c(=O)c2c(ncn2CC(=O)O)n(C)c1=O | inactive |
| CCOC(=O)c1ccccc1OC | inactive |
| c1cc[c]([Bi]([c]2ccccc2)[c]2ccccc2)cc1 | inactive |
| CCCCCCCCCCOS(=O)(=O)O | inactive |
| CO[Si](C)(OC)OC | inactive |
| Nc1ccc(C(=O)OCCCOC(=O)c2ccc(N)cc2)cc1 | inactive |
| CCN(CC)CCNC(=O)c1ccc(NC(C)=O)cc1 | inactive |
| CCCOc1ccc(S(=O)(=O)N2CCN(CC)CC2)cc1-c1nc2c(CC)n(Cc3ccccn3)nc2c(=O)[nH]1 | inactive |
| NC(=O)Cn1c(=O)cc(CCN2CCN(c3nccc4sccc34)CC2)c2ccc(F)cc21 | inactive |
| CC1(C)C2=CCCC(C)(C)[C@]23CC[C@H]1C3 | inactive |
| CCCCC/C(=C\c1ccccc1)CO | inactive |
| Cc1ccc(S)cc1 | inactive |
| CN1C(=O)CC(C)(c2ccccc2)C1=O (stereo not given) | inactive |
